# From PubChem BioAssay (NCATS)
# Results filed as inconclusive are left out. Entries that show only a call come without a potency. Activity calls are given as the source filed them. Unless noted, calls follow the shape of the full dose curve.
# What was measured:
# [1] = qHTS for Inhibitors of the Functional Ribonucleoprotein Complex (vRNP) of Lassa (LASV) Arenavirus: LASV Primary Screen - GLuc reporter signal (AID 1347082; calls by dose curve; tested in HEK293 reporter line; also: nearly all actives have a fitted effect of over 60% in size)
# [2] = qHTS for Inhibitors of the Functional Ribonucleoprotein Complex (vRNP) of Lassa (LASV) Arenavirus: Viability assay - alamar blue signal for LASV Primary Screen (AID 1347083; calls by dose curve; tested in HEK293 reporter line; also: nearly all actives have a fitted effect of over 80% in size)
# [3] = qHTS for Inhibitors of the Functional Ribonucleoprotein Complex (vRNP) of Lymphocytic Choriomeningitis Arenaviruses (LCMV): Viability assay - alamar blue signal for LCMV Primary Screen (AID 1347085; calls by dose curve; tested in HEK293 reporter line; also: nearly all actives have a fitted effect of over 80% in size)
# [4] = biological target: Nucleoprotein (Lymphocytic choriomeningitis virus (strain Armstrong)) (UniProt P09992); experiment: qHTS for Inhibitors of the Functional Ribonucleoprotein Complex (vRNP) of Lymphocytic Choriomeningitis Arenaviruses (LCMV): LCMV Primary Screen - GLuc reporter signal (AID 1347086); also: nearly all actives have a fitted effect of over 70% in size
# Potency is read from the fitted curve at half-maximal effect.
# Nucleoprotein (Lymphocytic choriomeningitis virus (strain Armstrong)), sequence (P09992 whole entry, looked up): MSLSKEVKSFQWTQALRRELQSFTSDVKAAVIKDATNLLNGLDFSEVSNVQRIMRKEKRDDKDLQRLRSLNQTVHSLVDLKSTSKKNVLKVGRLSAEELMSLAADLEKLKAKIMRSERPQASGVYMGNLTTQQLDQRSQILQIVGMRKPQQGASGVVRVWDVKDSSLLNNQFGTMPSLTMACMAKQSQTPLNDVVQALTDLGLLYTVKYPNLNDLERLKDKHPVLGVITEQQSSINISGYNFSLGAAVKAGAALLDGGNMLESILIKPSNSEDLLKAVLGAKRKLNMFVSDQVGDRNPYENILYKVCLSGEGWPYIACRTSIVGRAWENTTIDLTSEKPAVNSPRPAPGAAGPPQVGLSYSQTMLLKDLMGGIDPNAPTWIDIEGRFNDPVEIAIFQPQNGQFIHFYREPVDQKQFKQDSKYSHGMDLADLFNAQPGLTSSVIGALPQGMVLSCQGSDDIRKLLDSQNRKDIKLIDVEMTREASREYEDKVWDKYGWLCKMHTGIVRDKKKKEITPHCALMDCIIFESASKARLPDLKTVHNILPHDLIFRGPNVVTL
SMILES,Potency [1],Potency [2],Potency [3],Potency [4]
COc1cc2c(Oc3ccc(-c4cnc(Nc5ccc(F)cc5)n(C)c4=O)cc3F)ccnc2cc1OCCCN1CCOCC1,21700 nM (active),15300 nM (active),21700 nM (active),24300 nM (active)
Cn1c2cc(S(C)=O)sc2c2cnn(Cc3cccc(N)c3)c(=O)c21 (stereo not given),inactive,inactive,inactive,inactive
O=C1CCCC2=C1C(c1[nH]ncc1Cl)N=C(Nc1nc3ccccc3o1)N2 (stereo not given),inactive,inactive,inactive,inactive
CCN(CC)CCc1nc(-c2ccccc2)no1,inactive,inactive,inactive,inactive
OC[C@H](Cc1ccccc1)Nc1nc(Oc2ccc3c(c2)CCC3)nc2c1ncn2Cc1ccc(-c2ccccc2)cc1,inactive,inactive,inactive,inactive
CC(=O)NCCC(=O)N[C@@H](CCC(N)=O)C(=O)N[C@@H](CO)C(=O)N[C@@H](CCC(N)=O)C(=O)N[C@@H](CCC(N)=O)C(=O)N[C@H](C(=O)N[C@@H](Cc1ccccc1)C(=O)N[C@]1(C)CCCCCCC=CCCC[C@@](C)(C(=O)N[C@@H](CCC(N)=O)C(=O)N[C@@H](CC(N)=O)C(N)=O)NC(=O)[C@H](CC(C)C)NC(=O)[C@H](CC(C)C)NC(=O)[C@@H](CCCNC(=N)N)NC(=O)[C@H](Cc2c[nH]c3ccccc23)NC(=O)[C@H](CC(C)C)NC(=O)[C@H](CC(N)=O)NC1=O)[C@H](C)O,inactive,inactive,inactive,inactive
Cc1cccc(C)c1NC(=O)c1ccccc1C(=O)O,inactive,inactive,inactive,inactive
O=C(Oc1ccccc1)c1cccc(C(=O)Oc2ccccc2)c1,inactive,inactive,inactive,inactive
CC(C[N+](C)(C)C)OC(N)=O (stereo not given),inactive,inactive,inactive,inactive
OCc1c[nH]c2ccccc12,inactive,inactive,inactive,inactive
CCOC(=O)[C@@H](N)CCC(=O)N[C@@H](CSCc1ccccc1)C(=O)N[C@@H](C(=O)OCC)c1ccccc1,inactive,inactive,inactive,inactive
Cc1nn(Cc2ccccc2Cl)c(C)c1CN(C)CC(O)COc1ccc(Cl)cc1 (stereo not given),inactive,inactive,inactive,inactive
CC(=O)Oc1ccccc1C(=O)O,inactive,inactive,inactive,inactive
CC(C)(C)c1cc(C(C)(C)C)c(NC(=O)c2c[nH]c3ccccc3c2=O)cc1O,inactive,inactive,inactive,inactive
O=C(O)c1ccccc1NCCc1ccccc1,inactive,inactive,inactive,inactive
CC(C)(C)COc1ccc(-n2cc(C(=O)O)cn2)cc1C#N,inactive,inactive,inactive,inactive
O=C(O)[C@H](Cc1c[nH]c2ccccc12)N1C(=O)c2ccccc2C1=O,inactive,inactive,inactive,inactive
COc1ccc2c(c1)CC[C@H]1[C@@H]2CC[C@]2(C)[C@@H](NCCCCCCN3C(=O)C=CC3=O)CC[C@H]12,inactive,inactive,inactive,inactive
O=c1[nH]c(-c2ccc(C(F)(F)F)cc2)nc2c1CSCC2,inactive,inactive,inactive,inactive
N#C/C(=C1\SCC(c2ccccc2Cl)S1)n1ccnc1 (stereo not given),inactive,inactive,inactive,inactive
CCCCC/C(C=O)=C\c1ccccc1,inactive,inactive,inactive,inactive
CC(C)C[C@H](NC(=O)[C@@H](O)[C@H](N)Cc1ccccc1)C(=O)O,inactive,inactive,inactive,inactive
O=S(c1cc(Cl)cc(Cl)c1O)c1cc(Cl)cc(Cl)c1O,inactive,inactive,inactive,inactive

SMILES,Potency [1],Potency [2],Potency [3],Potency [4]
O=C(Nc1ccccc1-c1cn2c(CN3CCNCC3)csc2n1)c1cnc2ccccc2n1,inactive,inactive,inactive,inactive
CCN1CCc2nc(N)oc2CC1,inactive,inactive,inactive,inactive
COc1c(N2CCNC(C)C2)c(F)cc2c(=O)c(C(=O)O)cn(C3CC3)c12 (stereo not given),inactive,inactive,inactive,inactive
Oc1c(I)cc(I)c2cccnc12,inactive,inactive,inactive,inactive
CC(C)(C)NCC(O)c1ccc(O)c(CO)c1 (stereo not given),inactive,inactive,inactive,inactive
COc1ccc(-c2ccc3c(N4CCOC[C@H]4C)nc(N4CCOC[C@H]4C)nc3n2)cc1CO,9.7 nM (active),15.3 nM (active),30.6 nM (active),30.6 nM (active)
CCNC(=O)c1noc(-c2cc(C(C)C)c(O)cc2O)c1-c1ccc(CN2CCOCC2)cc1,611 nM (active),273 nM (active),544 nM (active),306 nM (active)
C1Cc2[nH]nc(-c3nn[nH]n3)c2C1,inactive,inactive,inactive,inactive
N=C1N=C(N)c2cc3ccccc3cc21,inactive,inactive,inactive,inactive
Cc1cc(C=c2sc3nc4ccccc4n3c2=O)c(C)n1-c1ccccc1,inactive,inactive,inactive,inactive
O=C(Nc1cccc(Cl)c1)Nc1ncc(CCNc2ncnc3ccsc23)s1,inactive,inactive,inactive,inactive
COc1ccccc1O,inactive,inactive,inactive,inactive
O=C(C=Cc1c(C(=O)O)[nH]c2cc(Cl)cc(Cl)c12)Nc1ccccc1,inactive,inactive,inactive,inactive
CS(=O)(=O)c1cccc(CNc2nc(Nc3ccc4c(c3)CCC(=O)N4)ncc2C(F)(F)F)c1,inactive,38500 nM (active),inactive,inactive
CCn1cc(C(=O)O)c(=O)c2cc3c(cc21)OCO3,inactive,inactive,inactive,inactive
CCCCC(CC)COC(=O)c1ccccc1C(=O)O (stereo not given),inactive,inactive,inactive,inactive
OCCCc1ccccc1,inactive,inactive,inactive,inactive
C[N+]1(C)C2CC(OC(=O)[C@H](CO)c3ccccc3)CC1C1OC12 (stereo not given in full),inactive,inactive,inactive,inactive
COc1ccc2cc(CCC(C)=O)ccc2c1,inactive,inactive,inactive,inactive
C[C@]12CC[C@H](O)CC1=CC[C@@H]1[C@H]2CC[C@]2(C)C(c3cccnc3)=CC[C@H]12,inactive,inactive,inactive,inactive
NC(CO)C(=O)NNCc1ccc(O)c(O)c1O (stereo not given),inactive,inactive,inactive,inactive
Nc1nc(-c2nn(Cc3ccccc3F)c3ncccc23)nc(N)c1N1CCOCC1,inactive,inactive,–,inactive
N#CCNC(=O)c1ccc(-c2ccnc(Nc3ccc(N4CCOCC4)cc3)n2)cc1,inactive,21700 nM (active),–,inactive

SMILES,Potency [1],Potency [2],Potency [3],Potency [4]
CC[C@@H](C)[C@H](NC(=O)[C@H](CC1CCCCC1)NC(=O)c1ccno1)C(=O)N1CCC2(CCc3ccccc32)CC1,inactive,inactive,inactive,inactive
COc1c(C)cnc(Cn2cnc3c(Cl)nc(N)nc32)c1C,1370 nM (active),611 nM (active),685 nM (active),344 nM (active)
CC(=O)Nc1sc2c(c1-c1nc3ccccc3s1)CNC2,inactive,5.4 nM (active),–,2.7 nM (active)
Cc1cccc(C#Cc2ccccc2)n1,inactive,inactive,inactive,inactive
NC(=O)c1ccc(I)c([N+](=O)[O-])c1,inactive,inactive,inactive,inactive
O=C(O)c1ccc2cc(-c3ccc(O)c(C45CC6CC(CC(C6)C4)C5)c3)ccc2c1,inactive,inactive,inactive,inactive
COCCn1c2c([n+](Cc3cnccn3)c1C)C(=O)c1ccccc1C2=O,109 nM (active),109 nM (active),96.8 nM (active),68.5 nM (active)
Fc1ccc(Cl)cc1-c1nc(Nc2ccncc2)c2nccnc2n1,inactive,inactive,inactive,inactive
Cc1[nH]nc2ccc(-c3cncc(OC[C@@H](N)Cc4ccccc4)c3)cc12,432 nM (active),172 nM (active),1370 nM (active),273 nM (active)
[O-][n+]1cccc(/C(Cl)=N/OC[C@@H](O)CN2CCCCC2)c1,inactive,inactive,inactive,inactive
CC1=NN(c2ccccc2)C(=O)C1,inactive,inactive,inactive,inactive
NCCO,inactive,inactive,inactive,inactive
CCN(CC)CCn1c(=O)c(Cc2ccc(OC)cc2)nc2ccccc21,inactive,inactive,inactive,inactive
CCC(=C(c1ccccc1)c1ccc(OCCN(C)C)cc1)c1ccccc1,inactive,inactive,inactive,inactive
O=C(O)CNC(=O)CNC(=O)CNC(=O)CSC(=O)c1ccccc1,inactive,inactive,inactive,inactive
COc1cc(N2CCC(N3CCN(C)CC3)CC2)ccc1Nc1ncc(Cl)c(Nc2ccccc2S(=O)(=O)C(C)C)n1,inactive,inactive,inactive,inactive
Cn1cc(-c2ccc3nnc(Sc4ccc5ncccc5c4)n3n2)cn1,inactive,inactive,–,inactive
COC(=O)[C@]12CCC(C)(C)C[C@@H]1[C@@H]1C(=O)C=C3[C@@]4(C)C=C(C#N)C(=O)C(C)(C)[C@@H]4CC[C@@]3(C)[C@]1(C)CC2,4850 nM (active),3430 nM (active),–,2170 nM (active)
CCCOC(=O)c1ccc(O)cc1,inactive,inactive,inactive,inactive
COc1cc2c(cc1OC)[C@@H]1C(=O)c3ccc4c(c3O[C@@H]1CO2)C=CC(C)(C)O4,153 nM (active),1930 nM (active),–,243 nM (active)
Clc1ccc2ncc(-c3cccc(NC4CNC4)n3)n2c1,inactive,21700 nM (active),–,inactive
COc1cc(Oc2ccnc3cc(OC)c(OC)cc23)ccc1NC(=O)NC(C)c1nccs1 (stereo not given),inactive,inactive,inactive,inactive
